This note sets out measurements from PubChem BioAssay AID488969 (Vanderbilt High Throughput Screening Facility, 2010).

Structures are written as SMILES. Over roughly 110,000 compounds, “z-score” has its median near -0.1; the highest 2% begin near 2. This is one part of a sample in which the highest values are shown more often than they occur. Calls of active or inactive are those of the source.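 How the source made its calls: active means z-score in the third read window above 3 or below -3; inactive means the rest.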

In this assay the target is Metabotropic glutamate receptor 8 (Rattus norvegicus) (UniProt P70579). Description: rat mGluR8 modulators via GIRK flux, primary screen, cell-based, thallium flux, HTS (AID 488969). To be noted: HEK293 rat mGluR8, GIRK (G protein-gated inwardly rectifying potassium channel) thallium flux, FluoZin2; at 10 µM; stronger effect = higher value; submaximal glutamate (EC20) added with thallium.
Sequence of Metabotropic glutamate receptor 8 (Rattus norvegicus) (P70579 whole entry, looked up): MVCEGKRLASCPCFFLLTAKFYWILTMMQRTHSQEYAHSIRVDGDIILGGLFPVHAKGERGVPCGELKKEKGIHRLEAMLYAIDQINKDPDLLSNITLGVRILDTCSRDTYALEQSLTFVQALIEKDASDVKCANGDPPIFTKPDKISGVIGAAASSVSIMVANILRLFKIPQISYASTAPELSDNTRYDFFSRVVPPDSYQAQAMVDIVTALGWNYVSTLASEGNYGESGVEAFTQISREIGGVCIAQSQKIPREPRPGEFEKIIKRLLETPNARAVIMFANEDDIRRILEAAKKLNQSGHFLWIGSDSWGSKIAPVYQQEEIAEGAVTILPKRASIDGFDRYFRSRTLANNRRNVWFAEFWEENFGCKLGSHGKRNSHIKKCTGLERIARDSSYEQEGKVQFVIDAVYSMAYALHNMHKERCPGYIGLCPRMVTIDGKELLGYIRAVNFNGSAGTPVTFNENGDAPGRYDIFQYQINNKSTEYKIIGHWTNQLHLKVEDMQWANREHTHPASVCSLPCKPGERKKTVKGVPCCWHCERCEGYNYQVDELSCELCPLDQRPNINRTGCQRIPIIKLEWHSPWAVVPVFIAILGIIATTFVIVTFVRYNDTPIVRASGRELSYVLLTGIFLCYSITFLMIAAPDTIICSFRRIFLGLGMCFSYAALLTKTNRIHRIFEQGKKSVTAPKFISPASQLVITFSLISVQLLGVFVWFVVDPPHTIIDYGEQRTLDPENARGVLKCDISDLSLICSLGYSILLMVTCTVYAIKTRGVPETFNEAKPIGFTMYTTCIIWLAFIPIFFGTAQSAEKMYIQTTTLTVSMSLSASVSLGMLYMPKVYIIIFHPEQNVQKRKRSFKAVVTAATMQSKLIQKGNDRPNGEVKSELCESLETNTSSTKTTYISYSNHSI
On to `Cc1cc(Cl)ccc1OCCCC(=O)NCC1CCCO1` (stereo unspecified), for which the z-score is -0.79.

As to `O=C(CN1CCOCCOCCOCC1)Nc1ccccc1`, the z-score stood at 0.274.

Molecule `CCOc1ccc(-n2c(SCc3nc(-c4ccc(C)cc4)no3)nnc2-c2ccncc2)cc1` had a z-score of -0.127.

With `CCCCOc1ccc(NC(=O)C2CC=CCC2C(=O)O)cc1` (stereo unspecified), the z-score was -0.0643.

`COc1ccccc1/C=C/C(=O)NC(=S)NC(C)C` gave a z-score of 0.776.

With `CCCn1c(=N)n(CCOc2ccc(OC)cc2)c2ccccc21`, the z-score was 3.04 (active).

Molecule `COc1ccc(Nc2nc(N3CCCC3)nc(N3CCCC3)n2)c(OC)c1` returned a z-score of 0.55.

Molecule `COc1cc(OC)nc(NC(=O)CSc2nnc(-c3ccccc3)n2C2CCCCC2)n1` displayed a z-score of -0.277.

Regarding `CCN1CCN(c2ccc(NC(=O)CCc3c(C)nc4c(-c5ccccc5)c(C)nn4c3C)cc2)CC1`, the z-score was 3.06 (active).

Molecule `Nc1ncnc2c1ncn2CCNCCc1ccccc1` showed a z-score of -0.981.

`CC(=O)Nc1ccc(NC(=S)NC(=O)c2ccc([N+](=O)[O-])cc2)cc1` yielded a z-score of -0.11.

`O=C(NC(=S)Nc1ccc(N2CCOCC2)cc1)c1ccco1`: the z-score was 3.46 (active).

With `CCOC(=O)C(NC(=O)c1ccccc1)(OCc1ccc(F)cc1)C(F)(F)F` (stereo unspecified), the z-score came out at 0.14.

In the case of `CCCCn1c(SCC(=O)NCCOC)nc2ccc(N3CCOCC3)cc2c1=O`, the z-score was 1.19.

`CCN1/C(=C2/OC(=S)N(C)C2=O)Sc2ccccc21` returned a z-score of 1.02.

On to `COc1nccnc1NS(=O)(=O)c1ccc(N=Cc2c(C)[nH]n(-c3ccccc3)c2=O)cc1`, for which the z-score was -0.188.

As for `Clc1ccc(Cn2ncc3c(N4CCCCC4)ncnc32)cc1`, the z-score came to -0.535.

`Cn1ccnc1SCC(=O)c1cc2ccccc2o1` displayed a z-score of 0.608.

`CCCN(CCC)CCNC(=O)C(NS(=O)(=O)c1ccc2c(c1)CCC(=O)N2)c1ccccc1` (stereo unspecified): the z-score was 10 (active).

`S=C(NCc1ccccc1)NCc1cccc(CNC(=S)NCc2ccccc2)c1` registered a z-score of 2.84.

`CCSc1nc2cc(C(=O)OC)ccc2c(=O)n1CC` registered a z-score of 0.836.

Turning to `CC1CCCCN1CCn1c(=S)[nH]c2ncccc2c1=O` (stereo unspecified), the z-score is 1.22.

The molecule `COc1ccc(/C=N/NC(=O)c2nc(-c3ccccc3)cc(-c3ccccc3)n2)cc1OC` gave a z-score of 0.42.

`CCCCC(=O)Nc1ccc(C(=O)Nc2nnc(COC)s2)cc1` had a z-score of -0.311.

Molecule `COC(=O)CSC1=C(C#N)C(c2sccc2C)CC(=O)N1` (stereo unspecified) had a z-score of 0.174.

In the case of `COc1ccc2[nH]c(C)c(C(=O)CN3CC(C)OC(C)C3)c2c1` (stereo unspecified), the z-score is 2.96.

`Cc1cc(C)n(-c2nc3ccccc3nc2N2CCN(C(=O)c3ccc(Cl)cc3)CC2)n1` returned a z-score of -1.16.

In the case of `CC1Cc2ccccc2N1C(=O)CCNS(=O)(=O)c1cccc2nsnc12` (stereo unspecified), the z-score is 0.906.

Regarding `N=c1sccn1CC(=O)Nc1ccc(S(=O)(=O)N2CCOCC2)cc1`, the z-score came out at 2.19.

Take `CCOC(=O)Cc1csc(NC(=O)CSc2nc3sc(C(=O)O)c(C)c3c(=O)[nH]2)n1`: the z-score was 0.0555.

With `CSc1ccccc1NC(=O)COc1ccccc1Cl`, the z-score was -1.54.

For the molecule `Cc1cccc(C(=O)NC(=S)Nc2ccc(S(=O)(=O)N3CCCCC3)cc2)c1`, the z-score was -0.0168.

In turn, `CCOc1ccc(NC(=O)C23CC4CC(C2)CC(c2ccccc2)(C4)C3)cc1` displayed a z-score of -0.381.

As to `COc1cc(NS(=O)(=O)c2cc(C)ccc2OC)c(OC)cc1Cl`, the z-score is 0.494.

The molecule `O=C(NNC(=O)C1CC1c1ccccc1)Nc1cccc(Cl)c1` (stereo unspecified) displayed a z-score of -0.494.

For `O=C(Nc1nnc(-c2ccco2)o1)c1ccc2ccccc2c1`, the z-score came out at 2.95.

`CCc1nnc2sc(-c3cc(-c4ccccc4)nc4ccccc34)nn12` displayed a z-score of -0.507.

`Cc1ccc(C2CC2C(=O)NN)cc1` (stereo unspecified) had a z-score of -0.033.

In the case of `Cc1nc(SCC(=O)N2CC(=O)Nc3ccccc32)c2c(C)c(C)sc2n1`, the z-score was -0.286.

`COc1ccc(-n2cc(C(=O)O)c3ccccc3c2=O)cc1`: the z-score was 2.28.

Take `CCOC(=O)N1CCN(c2c(F)cc3[nH]c(=S)[nH]c3c2Br)CC1`: the z-score was 6.26 (active).

Consider `COc1ccc(/C=N\N=C2/SC(CC(=O)O)C(=O)N2c2ccc(O)cc2)cc1OC` (stereo unspecified), for which the z-score was -0.0449.

As to `Cc1cccc2sc(NC(=O)Cn3cccc3)nc12`, the z-score is 13.9 (active).

Take `Cc1noc(C)c1C(=O)NCCc1ccc(Cl)cc1`: the z-score is -0.377.

Consider `CN(C)c1ccc(/C=C/C(=O)c2ccccc2)cc1[N+](=O)[O-]`, for which the z-score is -0.207.

Consider `CCn1c(-c2cc(C3CC3)nc3ccccc23)n[nH]c1=S`, for which the z-score is -0.258.

Take `COC(=O)c1ccc(N2C(=O)CC(Sc3n[nH]c(C)n3)C2=O)cc1` (stereo unspecified): the z-score is 4.88 (active).

The molecule `CN(C1CCS(=O)(=O)C1)S(=O)(=O)c1ccc(C2CCCCC2)cc1` (stereo unspecified) yielded a z-score of 0.314.

Consider `N=C1/C(=C/c2cccs2)C(=O)N=C2SN=C(SCc3ccccc3)N12`, for which the z-score is 9.53 (active).

For `CC(=O)c1ccc(OCC(O)CN2C(C)CCCC2C)cc1` (stereo unspecified), the z-score was -0.288.

Regarding `CCN(CC)CCN1C(=O)c2oc3ccccc3c(=O)c2C1c1ccc(C)cc1` (stereo unspecified), the z-score was 8.12 (active).

The molecule `N#Cc1cnn(Cc2ccccc2)c1N` returned a z-score of -0.318.

`Cc1ccccc1NC(=S)/C(=C(\[O-])c1ccc(C)c([N+](=O)[O-])c1)[n+]1ccccc1` gave a z-score of 0.013.

On to `O=C(c1sc2ccccc2c1Cl)N(Cc1ccccc1)C1CCS(=O)(=O)C1` (stereo unspecified), for which the z-score is 1.16.

Take `O=c1[nH]c2ccccc2n1C1CCCCC1`: the z-score was -1.04.

As to `CCSc1nnc(NC(=O)CCc2ccccc2)s1`, the z-score was -0.278.

As to `CC1CCCCC12NC(=O)N(CC(=O)Nc1sc3c(c1C(N)=O)CCC3)C2=O` (stereo unspecified), the z-score was 0.0207.

`Cn1nnc(NC(=O)COc2ccc(C3CCCCC3)cc2)n1` displayed a z-score of 0.85.

In the case of `Cc1ccc(C(=O)N/N=c2\sc3ccccc3n2C)cc1`, the z-score is 0.37.

The molecule `Cc1ccc(NC(=O)CSc2nc3ccccc3c(=O)n2CCCN2CCCCC2)cc1C` had a z-score of 0.975.

In turn, `O=C(NCC(=O)N(Cc1cccs1)C(C(=O)NC1CCCCC1)c1ccco1)c1cccs1` (stereo unspecified) registered a z-score of -0.518.

For the molecule `COc1ccc(C(=O)N2CCC(C(=O)c3ccc(F)cc3)CC2)cc1`, the z-score is -1.67.

Take `CCc1cc(-c2n[nH]c(=S)n2Cc2ccccc2)cs1`: the z-score was 0.464.

The molecule `O=C(CCSCCC(=O)NCc1ccc(F)cc1)NCc1ccc(F)cc1` displayed a z-score of -0.471.

In turn, `COc1ccc2c(c1)c1ncn(CCN3CCNCC3)c(=O)c1n2C` displayed a z-score of -0.141.

Regarding `O=[N+]([O-])c1cccc(C(=Nc2ccc(Cl)cc2)NO)c1`, the z-score was -0.259.

For `CC(=O)Oc1ccc(N(C(C)=O)S(=O)(=O)c2cccs2)cc1`, the z-score is -0.202.

Turning to `CC1(C)Cc2cccc(OCC(=O)Nc3cccnc3)c2O1`, the z-score is 0.958.

`Cc1ccc(NC(=O)c2ccc3c(c2)N(CC(=O)N2CCCCC2)C(=O)C(C)(C)O3)cc1` yielded a z-score of -0.4.

`CCOC(=O)C1CCCN(C(=O)c2cnn3c(C(F)(F)F)cc(-c4ccccc4)nc23)C1` (stereo unspecified) displayed a z-score of -2.11.

As for `COC(=O)c1c(NC(C)=O)sc2c1CCCC2`, the z-score was -0.117.

Molecule `O=C(Nc1nnc(-c2ccccc2Cl)o1)c1nc2ccccc2s1` had a z-score of 1.61.

Molecule `COc1ccc(-c2oc3ncnc(NCCN4CCOCC4)c3c2-c2ccc(OC)cc2)cc1` came in with a z-score of -0.338.

Molecule `Cc1cc(NC(=S)NC(=O)c2ccccc2)ccc1-c1cc2ccccc2oc1=O` had a z-score of -0.165.

For `COc1c2occc2cc2ccc(=O)oc12`, the z-score came to -0.548.

With `COc1ccccc1C(=O)Nc1nnc(-c2ccc3c(c2)CCCC3)o1`, the z-score came out at -0.536.

Turning to `Cc1ccc(-n2[nH]c(C)c(/C=N/c3ccccn3)c2=O)cc1`, the z-score is 6.24 (active).

`Cc1ccc(-c2cc(C(=O)N3CCCC3)no2)cc1` gave a z-score of -0.457.

For the molecule `CCC(C)NC(=O)/C(=C/c1ccco1)c1ccccc1` (stereo unspecified), the z-score was -0.109.

Molecule `C=CCNC(=S)N/N=C(\C)c1cc(OC)c(OC)c(OC)c1` showed a z-score of -0.183.

Molecule `O=C(C(=O)N1CCc2ccccc2C1)c1cn(CC(=O)N2CCCCC2)c2ccccc12` registered a z-score of -0.582.

For `CSc1nc2ccccc2cc1/C=C(\C#N)c1cccc(C)c1`, the z-score is 3.99 (active).

As to `CCNCc1cc(Br)c(OCC(=O)Nc2ccccc2)c(OC)c1`, the z-score is 1.18.

As for `O=C(COc1ccccc1)Nc1nnc(-c2ccccc2)o1`, the z-score was -0.421.

With `CCCn1c(=N)n(CC(O)c2ccco2)c2ccccc21` (stereo unspecified), the z-score was 0.907.

For `CCOC(=O)c1c(NC(=O)CSc2nncs2)sc(C)c1-c1ccccc1`, the z-score is -0.117.

In turn, `COc1ccc(C2=CC(=O)OC3(CCCCC3)O2)cc1` yielded a z-score of -2.37.

Molecule `CCCc1cc(=O)n2[nH]c(-c3ccccc3)cc2n1` gave a z-score of 0.844.

Molecule `CC1(C)Cc2nc3sc4c(SCC(=O)NCc5ccccc5)ncnc4c3cc2CO1` gave a z-score of 2.31.

`CC12CN(Cc3ccccc3)CC(C)(CN(Cc3ccccc3)C1)C2=NO` returned a z-score of 2.4.

The molecule `CCn1cc(S(=O)(=O)CC(=O)Nc2ccc(C)cc2)c2ccccc21` returned a z-score of -0.393.

Turning to `COc1ccccc1C(=O)NCCn1cc(SCC(=O)Nc2cc(C)on2)c2ccccc21`, the z-score was -0.181.

`CC(=O)c1ccc(OCC(O)CN2C(C)(C)CC(O)CC2(C)C)cc1` (stereo unspecified) displayed a z-score of -0.153.

`COc1cccc(C2=NOC(C(=O)Nc3ccccc3SC)C2)c1` (stereo unspecified) displayed a z-score of -0.115.

`COc1ccc2nc(N)sc2c1` registered a z-score of 0.0701.

On to `Cc1ccc2c(c1)C(c1ccc(F)cc1)N(C(=O)C1CC1)CC(=O)N2` (stereo unspecified), for which the z-score is 2.06.

The molecule `Cc1ccc(-c2c(C)n([O-])c3c([n+]2=O)CCCCC3)o1` displayed a z-score of -0.48.

Molecule `O=C(CCC(=O)Nc1ccccc1)NNC(=O)C(c1ccccc1)c1ccccc1` had a z-score of 0.336.

The molecule `c1ccc2c(c1)CC1(CCCC1)n1nnnc1-2` came in with a z-score of -0.648.

Turning to `COc1ccccc1NC(=S)NC(NC(=O)c1ccco1)C(Cl)(Cl)Cl` (stereo unspecified), the z-score is -0.246.

`CN(C)c1ccc(C2C3C(=O)NC(=O)C3ON2c2ccc(Cl)cc2)cc1` (stereo unspecified) had a z-score of 2.58.

Regarding `O=C(NC(=S)Nc1ccccc1N1CCCC1)c1ccccc1[N+](=O)[O-]`, the z-score was 7.29 (active).

In the case of `O=C(Nc1ccc(F)c(F)c1)NC1CCCCC1`, the z-score is 3.01 (active).

Turning to `CC1=CC(C)(C)N(C(=O)CSc2ncn[nH]2)c2ccc(C)cc21`, the z-score was 0.223.

On to `CC1CCCN(C(=O)CSCC(=O)Nc2nc(-c3cccs3)cs2)C1` (stereo unspecified), for which the z-score came out at 0.503.

For `Cc1cc(C)nc(NS(=O)(=O)c2ccc(NC(=O)c3ccc(S(=O)(=O)N4CC(C)OC(C)C4)cc3)cc2)n1` (stereo unspecified), the z-score is -0.605.

The molecule `O=C(N/N=C/c1ccc(Cl)cc1Cl)Nc1ccccc1` showed a z-score of -0.276.

`Brc1ccc(CN2C3=NCCCN3c3ccccc32)cc1` had a z-score of 0.755.

Regarding `CC(Oc1ccc(Cl)cc1)C(=O)N/N=C/c1ccsc1` (stereo unspecified), the z-score is 11.6 (active).

In turn, `CCN(CC)S(=O)(=O)c1ccc(NC(=O)c2cc(C(=O)OC)cc([N+](=O)[O-])c2)cc1` gave a z-score of -0.729.

For `CCc1cc(-c2n[nH]c(=S)n2-c2cccc(C)c2)cs1`, the z-score is 0.65.
